Screening results: PubChem BioAssay, National Center for Advancing Translational Sciences (NCATS)
VP16 counter: Gal4-VP16 reporter inhibition counter-screen; Drosophila S2 Gal4-VP16 UAS-luciferase, luminescence, 20 h; Potency, µM (top dose mostly 53.6 µM), actives largely listed as inhibitors; 310,000 compounds, 3.5% hits;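 further: Gal4-VP16 expression switched on by copper sulfate through the metallothionein promoter; nearly all actives have a fitted effect of over 50% in size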
TRPV1 potentiator: enhances activation of the human vanilloid receptor TRPV1; potentiation, % at 8.33 µM; TRPV1-expressing cells, Fluo-8 calcium influx, capsaicin EC20 potentiation; 320,000 compounds, 0.02% hits; Q8NER1; in the data active means potentiation above about 80%; inconclusive means between about 30% and that limit
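TRPV1-expressing cells were cultured overnight at 35.5C and loaded with Fluo-8 calcium dye for 40 to 90 min at room temperature. After a 10 s baseline, compound was added and calcium influx was read kinetically for 3 min (ex 480/em 520 nm).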
uPA generation: cell surface uPA generation inhibition; cell surface uPA generation assay, qHTS; Potency, µM (titrated, usually from 38.3 µM), hits mostly inhibitors; 330,000 compounds, 0.31% hits; AID 540303; active means well fitted inhibition curve with a large enough effect; inconclusive means small, poorly fitted or top-dose-only effect; inactive means no such curve, though single readings can be large or run the other way; tested in mouse RAW 264.7 cells; further: nearly all actives have a fitted effect of over 55% in size
RORg inh: blocks mouse ROR gamma transcriptional activity; P51450; AID 2551; Potency, µM (highest dose often 53.6 µM), usual class: inhibitors; 310,000 compounds, 5.4% hits; Drosophila S2 Gal4-RORgamma UAS-luciferase reporter, 20 h; further: nearly all actives have a fitted effect of over 60% in size
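Using a luciferase readout, inhibitors were identified by reduced reporter activity in Drosophila cells coexpressing a copper-inducible Gal4–ROR gamma fusion and UAS-driven Photinus luciferase, incubated 20 hr after 700 uM copper sulfate.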
TRPV1 agonist: agonists of human vanilloid receptor 1 (TRPV1); 320,000 compounds, 0.19% hits; activation, % at 8.33 µM; AID 540275; TRPV1-expressing cells, Fluo-8 calcium influx, agonist mode; in the data active means activation above about 80%; inconclusive means between about 30% and that limit
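TRPV1-expressing cells were cultured overnight at 35.5C and loaded with Fluo-8 calcium dye for 40 to 90 min at room temperature. After a 10 s baseline, compound was added and calcium influx was read kinetically for 3 min (ex 480/em 520 nm).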
Numbers stand for hits; 0 = inactive; ? = inconclusive; - = not tested or not shown; [ ] = dose if it differs, or a comment. The list is not random: actives were taken first. Their share in the collection is about 5.8%. Unless noted, the call rests on the fitted dose curve; in most records, active means well fitted curve in the direction sought with a large enough effect; inconclusive means small, poorly fitted or top-dose-only effect, or another doubt; inactive means no such curve, though single readings can be large; an effect the other way counts as inactive or inconclusive.

SMILES	VP16 counter	TRPV1 potentiator	uPA generation	RORg inh	TRPV1 agonist
Cc1ccc2c(=O)[nH]c(Cc3ccccc3C(=O)O)nc2c1	0	0	0	0	0
O=C(Nc1ccccc1C(=O)Nc1ccncc1)c1ccccc1	0	0	0	0	?
S=c1[nH]nc(COc2ccccc2)n1/N=C/c1cccc(Cl)c1Cl	?	0	0	?	0
CC(C)(C)c1nnc(NC(=S)Nc2ccccc2)s1	0.89µM	0	0	0.28µM	0
COc1ccc(/C=N/N2CCN(c3ccc(Cl)cc3)CC2)cc1	0	0	0	0[1.91 µM]	0
C=CCNc1nc2c(c(=O)n(C)c(=O)n2C)n1Cc1ccc(F)cc1	7.1µM	0	?	?	0
CCCCC[C@H](O)/C=C/C=C/C/C=C\CCCC(=O)O	0	-	-	0	-
O=C(O)c1ccc(S(=O)(=O)N[C@@H](Cc2ccc(O)cc2)C(=O)O)cc1	0	-	-	0	-
CC1Cc2ccccc2C(CCc2ccccc2)=N1 (configuration not stated)	0	0	0	12.6µM	0
Cc1c(C)c2c(c(C)c1O)CCC(C)(CCCC(C)CCCC(C)CCCC(C)C)O2 (configuration not stated)	0	-	-	0	-
CCCCc1ccc(-n2c(Cc3cccs3)n[nH]c2=S)cc1	?	0	0	1.4µM	0
CCc1nc(NC(C)C)c2oc3ccccc3c2n1	0	0	0	13µM	?
Cc1ccc(C(=O)NNC(=O)c2ccc3ccccc3c2O)cc1	10µM	0	0	14.1µM	0
CC(=O)[C@H]1CC[C@H]2[C@@H]3C=CC4=CC(=O)CC[C@@]4(C)[C@@H]3CC[C@]12C	-	0	?	-	0
O=S(=O)(Nc1cc(Sc2cccc3cccnc23)c(O)c2ccccc12)c1ccccc1	2.8µM	0	-	1.3µM	0
CC(=O)c1ccc(Nc2ncnc3c2oc2ccccc23)cc1	0	0	0	0	88
COc1ccccc1NC(=O)NC1CCCCCCC1	0	0	0	0	0
Oc1ccc(-c2csc(Nc3ccccn3)n2)cc1O	6.3µM	0	4µM	5.6µM	0
NS(=O)(=O)Nc1ccccc1Br	0	-	-	0	-
Cc1cccc(N(C(=O)CNC(=O)c2ccco2)C(C(=O)NC2CCCCC2)c2cccnc2)c1 (configuration not stated)	0	0	0	0	0
Clc1cccc(Nc2c3c(nc4ncnn24)CCC3)c1	0[0.365 µM]	0	-	?	0
O=C(O)c1ccccc1Nc1cc(Cl)c2nonc2c1[N+](=O)[O-]	-	0	0	-	0
CC(C)C(C(=O)O)N1C(=O)/C(=C/c2ccc(Br)cc2)SC1=S (configuration not stated)	?	-	-	0	-
CSC(=S)N/N=C/c1ccc(N(C)C)cc1	2µM	0	0	0.251µM	0
CN(C)C(=S)Nc1ccc2ccccc2c1	?	0	0	16µM	0
SMILES	VP16 counter	TRPV1 potentiator	uPA generation	RORg inh	TRPV1 agonist
O=C(Oc1cccc2cccnc12)c1cccc([N+](=O)[O-])c1	3.2µM	0	0	3.5µM	0
N#Cc1c(N)nc(SCc2ccccc2)c(C#N)c1-c1ccco1	7.9µM	0	0	?	0
CCN(CC)S(=O)(=O)c1ccc(OC)c(NS(=O)(=O)c2cccc(C(=O)O)c2)c1	0	0	0	0	0
C/C(=N\NC(N)=S)c1ccc(Cl)s1	5.01µM	0	0	1.41µM	0
Cc1ccc(C)c(NC(=S)NNC(=O)c2ccco2)c1	0	0	-	2.2µM	0
O=C(Nc1nc(-c2ccccn2)cs1)c1ccc(F)c(S(=O)(=O)N2CCOCC2)c1	-	0	4µM	-	0
O=C(Nc1cccc(Cl)c1)N(Cc1nc2ccccc2c(=O)[nH]1)C1CCCC1	?	0	0	14µM	0
Cc1ccc(NC(=O)CCC(=O)NNC(=O)NC2CCCCC2)c(C)c1	0	0	0	0	0
O=C(COc1ccccc1Cl)NC(=S)Nc1ccc(CN2CCOCC2)cc1	0	0	0	0	0
COC(=O)c1c(C)[nH]c(C=O)c1-c1ccccc1	0	-	0	0	-
Cc1cccc(C(=O)NNC(=O)c2ccc(S(=O)(=O)N3CCOCC3)cc2)c1	0	0	0	0	0
